Compound activity (PubChem)
esBAF inh – SWI/SNF esBAF complex inhibition; AID 602393; mouse ES cells, Bmi1-luciferase knock-in reporter, 24 h; 100% = twice the neutral-well signal; reporter increase, % at 12.5 µM; 2% of 350,000 active; in the data active = activation above about 40%; inconclusive = no clear call, values can overlap the other calls;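 also: 0% = median of the plate's neutral control wells and 100% = double that signal; a rise in the Bmi1 reporter signal indicates esBAF inhibition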
MITF act – increases MITF-driven TRPM1 promoter luciferase signal; activation, % at 12.5 µM; 0.75% of 300,000 active; SK-MEL-5 TRPM1-promoter luciferase, 24 h; % of positive control, neutral wells = 0; AID 588334;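 active = mean activation of at least 80% with every replicate also reaching 80%; inconclusive = mean reaches 80% but some replicate falls short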;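 also: 0% = neutral control wells and 100% = parthenolide positive control wells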
AHR activator – activators of human aryl hydrocarbon receptor; activation, % at 5 µM; P35869; 2.5% of 320,000 active; AHR-responsive luciferase reporter cells, luminescence; AID 2796; in the data active = activation above about 47%;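 also: 0% = vehicle wells and 100% = reference agonist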
Target sequence (P35869 whole entry, looked up): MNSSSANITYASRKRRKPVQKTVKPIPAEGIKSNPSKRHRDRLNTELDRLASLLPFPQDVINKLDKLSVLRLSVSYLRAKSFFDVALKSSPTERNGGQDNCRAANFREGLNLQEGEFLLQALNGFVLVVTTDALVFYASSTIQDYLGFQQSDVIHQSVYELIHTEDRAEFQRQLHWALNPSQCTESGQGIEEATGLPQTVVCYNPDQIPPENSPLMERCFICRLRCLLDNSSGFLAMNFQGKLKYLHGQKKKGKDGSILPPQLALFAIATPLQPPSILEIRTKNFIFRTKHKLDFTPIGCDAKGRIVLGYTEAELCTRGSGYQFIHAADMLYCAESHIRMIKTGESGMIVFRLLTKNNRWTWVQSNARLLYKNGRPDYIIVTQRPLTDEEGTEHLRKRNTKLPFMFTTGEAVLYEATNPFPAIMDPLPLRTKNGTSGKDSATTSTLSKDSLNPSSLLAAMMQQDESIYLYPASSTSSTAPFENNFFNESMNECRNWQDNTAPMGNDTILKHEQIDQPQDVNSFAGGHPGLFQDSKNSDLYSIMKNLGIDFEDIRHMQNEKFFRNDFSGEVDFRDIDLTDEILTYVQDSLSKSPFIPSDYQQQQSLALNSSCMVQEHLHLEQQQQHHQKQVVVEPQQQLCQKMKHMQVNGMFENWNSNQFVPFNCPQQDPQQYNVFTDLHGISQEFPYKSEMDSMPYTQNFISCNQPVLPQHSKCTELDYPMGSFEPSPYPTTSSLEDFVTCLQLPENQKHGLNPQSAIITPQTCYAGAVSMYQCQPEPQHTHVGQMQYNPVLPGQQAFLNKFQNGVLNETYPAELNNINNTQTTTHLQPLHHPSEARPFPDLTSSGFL
Wnt bcat act – activators of Wnt/beta-catenin signaling. activation, % at 9.35 µM. Wnt/beta-catenin reporter cell assay, activator, plate reader. AID 743398. 1.2% of 300,000 active; in the data active = activation above about 30%, passing the limit was not always enough; inconclusive = no clear call, values can overlap the other calls;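 also: 0% = neutral control wells and 100% = positive control wells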
FXN GAA850 act – frataxin GAA850 promoter activation; HEK293 lucGAA850 FXN promoter luciferase reporter, 24 h; percent of 10 µM SAHA response; activation, % at 6 µM; 0.56% of 360,000 active; AID 540364;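 active = activation above the average of all compounds screened plus 3 SD, cutoff fixed separately per campaign, cut at about 7.5% in these data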;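 also: 0% = DMSO wells and 100% = 10 µM SAHA wells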
* marks the source's active call; other numbers are inactive results; ? = inconclusive; / = no result shown. This is a sample that favours compounds with a hit; in the whole collection about 4.2% have one here.

SMILES	esBAF inh	MITF act	AHR activator	Wnt bcat act	FXN GAA850 act
C[C@H]1CN([C@@H](C)CO)C(=O)c2cc(-c3ccccc3)cnc2O[C@@H]1CN(C)Cc1cccnc1	0	/	/	/	/
N/C(=N\OC(=O)CC1CCCCC1)c1ccncc1	/	9	1	1	1
Cc1ccc2nc(-c3ccc(Cl)cc3)c(Cc3cccc(F)c3)n2c1	/	/	/	10	/
COc1ccc(/C=N/OCC(=O)NCC(C)C)c(OC)c1	0	-6	31	1	1
CS(=O)(=O)c1ccc(C(=O)Nc2ccc(N3CCCCC3)cc2)c(Cl)c1	/	5	-6	0	0
O=C(Nc1c(O)c2ccccc2[nH]c1=O)c1ccco1	/	-7	78*	-1	-2
CC1(C)CCC(=O)N2CC[C@H]3C[C@H](OC(=O)Nc4ccc5c(c4)OCO5)C[C@@H]1[C@H]32	38	104*	60*	14	0
COc1cc(C(=O)NC(=S)Nc2nccs2)cc(OC)c1OC	/	4	79*	0	2
O=C(Nc1nc(-c2ccc(Cl)cc2)cs1)C1CCCO1 (stereo not given)	48*	51	3	65*	7
Oc1ccc(N=Nc2ccc3c(c2)OCCO3)c(O)c1	/	15	15	0	-10
COc1ccccc1CN1[C@@H](CO)[C@@H]2c3ccccc3N(C(=O)c3ccc(F)cc3)C[C@@H]21	-2	/	/	/	/
CC(=O)N(C)C[C@H]1Oc2cc(C#CC3CC3)ccc2S(=O)(=O)N([C@@H](C)CO)C[C@@H]1C	5	/	/	/	/
O=c1c2[nH]c3ccc(F)cc3c2nc2n1CCCS2	5	-3	71*	1	-1
N#C/C(=C\c1ccc(N2CCOCC2)cc1)c1ccccc1	27	143*	-3	33*	6
C[C@H]1CN([C@@H](C)CO)C(=O)c2cc(C#Cc3ccccc3F)cnc2O[C@H]1CN(C)C(=O)C1CCC1	0	/	/	/	/
Cn1c(SCC#N)nnc1-c1ccc2c(c1)OCO2	-3	/	4	-3	0
CCOC(=O)CNC(=O)c1sc2nc(C)cc(C)c2c1N	/	3	0	/	4
CNC[C@H]1Oc2cc(C#Cc3ccccc3F)ccc2S(=O)(=O)N([C@@H](C)CO)C[C@@H]1C	-1	/	/	/	/
Cc1ccc(-n2nc(CC#N)c(C#N)c2N)cc1Cl	/	3	68*	/	3
CCC(c1nc2ccccc2[nH]1)n1c(-c2cnccn2)nc2ccccc21 (stereo not given)	/	/	/	-2	/
Cc1noc(C)c1-c1ccc(C(=O)NCC2CC2)c2occc12	-2	/	/	8	4
Cc1ccc(Nc2c(-c3ccc(N4CCOCC4)cc3)nc3ncccn23)cc1	-2	2	14	-1	1
C=CCOc1cccc(C(=O)Nc2ncn[nH]2)c1	7	/	58*	2	1
COc1cccc(C(=O)Nc2nc3ccccc3s2)c1	3	66	33	26	3
C/C(=C\c1ccccc1)C(=O)NCCc1ccccc1	/	50	1	61*	3
SMILES	esBAF inh	MITF act	AHR activator	Wnt bcat act	FXN GAA850 act
CC(C)(C)c1cc(C(=O)NCc2cc(F)cc3c2OCOC3)n(Cc2ccccc2)n1	50*	/	3	0	3
N#CCC(=O)N/N=C/c1ccc(OCc2ccccc2)cc1	4	29	1	8	2
COC(=O)CSc1nc2cc(C)ccc2cc1C#N	31	75	-2	80*	5
COC(=O)c1ccc(C(=O)Nc2ccc(C(C)C)cc2N)cc1	47*	68	4	/	4
COc1ccc(NC(=O)N2CCCCN3[C@H](CO)[C@@H](c4ccc(C#CCC(C)C)cc4)[C@@H]3C2)cc1	-12	/	/	/	/
O=C1C2C3C=CC(C3)C2C(=O)N1c1ccccc1OS(=O)(=O)c1ccccc1 (stereo not given)	/	6	1	-2	-2
COc1ccccc1NC(=O)N1C[C@@H](O)COC[C@@H]2O[C@@H](CC(=O)NCc3ccccc3)CC[C@H]21	5	/	/	/	/
C[C@H](CO)N1C[C@H](C)[C@@H](CN(C)C(=O)CCCN(C)C)OCCCC[C@H](C)Oc2ccc(NC(=O)c3ccncc3)cc2C1=O	2	/	/	/	/
COc1ccc(NC(=O)N[C@@H]2C=C[C@H](CC(=O)NC3CCCCC3)O[C@H]2CO)cc1	10	/	/	/	/
CCOC(=O)C1(Cc2cccc(OC)c2)CCCN(C(=O)CNC(C)=O)C1 (stereo not given)	65*	64	2	10	4
O=C(c1cc(-c2ccc(Cl)c(Cl)c2)on1)N1CCCCC1	56*	104*	-3	/	5
Cn1cc(C(=O)C(=O)N2CCCc3ccccc32)c2ccccc21	/	-5	68*	-1	-2
Cc1cc(Cl)n2ncc(-c3ccccc3)c2n1	48*	/	0	-3	-1
Clc1ccc(-c2ccc(SCc3ccccn3)nn2)cc1	51*	116*	-1	36*	5
CCN1CCC2(CCN(C(=O)c3cc(COc4cc(C)ccc4C)on3)C2)C1 (stereo not given)	5	-4	1	2	2
Cc1sc(N/N=C/C=C/c2ccccc2)nc1-c1ccccc1	/	7	73*	-6	3
CCCNC(=O)N[C@@H]1CC[C@@H](CCn2cc(C3CCCC3)nn2)O[C@H]1CO	-2	/	/	/	/
Cc1noc(C)c1S(=O)(=O)Nc1ccc2c(c1)C(=O)N([C@@H](C)CO)C[C@H](C)[C@H](CN(C)C(=O)Cc1ccccc1)OCCCC[C@H](C)O2	3	/	/	/	/
CN(C)CCCNC(=O)C[C@@H]1CC[C@H]2[C@H](COc3ccc(NC(=O)c4ccccc4F)cc3C(=O)N2C)O1	12	/	/	/	/
CCOC(=O)c1cnn(-c2ccccc2)c1-n1cccc1	-4	0	1	6	0
S=C(NCc1ccccc1)Nc1ccc2ccccc2c1	80*	60	/	21	3
Cc1cc(C(=O)COC(=O)Cc2c(F)cccc2Cl)c(C)n1C	78*	/	/	11	2
O=c1nc(/C=C/c2ccc(O)c(O)c2)oc2ccccc12	-11	82*	/	/	4
COc1ccc(NC(=O)CSc2nc(C)cs2)c([N+](=O)[O-])c1	31	21	-1	46*	2
Cc1cc(-c2nc3cc(F)ccc3s2)ccc1N	/	8	/	60*	2
C[C@@H]1CCCCO[C@H](CN(C)C(=O)C2CCCCC2)[C@@H](C)CN([C@H](C)CO)C(=O)c2cc(NC(=O)Nc3ccc(C(F)(F)F)cc3)ccc2O1	-3	/	/	/	/
CCn1cc(Br)c(C(=O)Nc2cccc(Cl)c2)n1	36	48	33	/	1
COc1cc(NC(=O)c2ccccc2-c2ccccc2)cc(OC)c1	/	4	48*	-1	-4
CC(C)(C)c1ccc(C(=O)NC(=S)NNC(=O)c2cccs2)cc1	/	2	74*	/	7
COc1ccc(NC(=O)c2sc(SCc3ccccc3)nc2N)cc1	3	3	48*	-5	0
